From PubChem BioAssay (NCATS)
Several values for one entry are separate records, joined by “and”; a condition that tells them apart may be missing. Equal entries are not always repeated. Records with an inconclusive call do not appear. Activity calls are given as the source filed them. Unless noted, calls come from the whole dose curve; as a rule, active = well fitted curve in the direction sought with a large enough effect; inconclusive = small, poorly fitted or top-dose-only effect, or another doubt; inactive = no such curve, though single readings can be large; an effect the other way counts as inactive or inconclusive.

Legend:
[1] = biological target: DNA repair nuclease/redox regulator APEX1 (Homo sapiens) (UniProt P27695); test: qHTS Validation Assay for Inhibitors of the Human Apurinic/apyrimidinic Endonuclease 1 (APE1) (AID 1705; note: potency is the fitted concentration of half-maximal effect;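 for activity change, negative = inhibition: TAMRA fluorescence gain over two minutes as APE1 cuts a quenched THF abasic duplex; % is set by controls: 0 for no effect and ±100 for the full control effect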)
DNA repair nuclease/redox regulator APEX1 (Homo sapiens), sequence (P27695 whole entry, looked up): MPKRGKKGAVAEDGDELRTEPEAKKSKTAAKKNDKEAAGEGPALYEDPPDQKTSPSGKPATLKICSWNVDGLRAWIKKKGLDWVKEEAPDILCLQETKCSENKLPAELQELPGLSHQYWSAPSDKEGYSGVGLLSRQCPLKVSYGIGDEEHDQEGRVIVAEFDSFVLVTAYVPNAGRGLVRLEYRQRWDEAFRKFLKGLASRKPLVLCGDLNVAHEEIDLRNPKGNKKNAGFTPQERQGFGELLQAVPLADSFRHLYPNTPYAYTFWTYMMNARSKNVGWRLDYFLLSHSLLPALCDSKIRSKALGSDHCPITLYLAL
Method in brief: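 qHTS, 1536-well. APE1 + cpd 15 min RT → 50 nM TAMRA/BHQ-2 THF-abasic dsDNA substrate → kinetic fluorescence, 3 reads/60 s; delta(read3−read1) = reaction progress. No-enzyme buffer = negative control.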

[2] = Counterscreen for APE1 Inhibitors: Fluorescent Dye Displacement Validation Assay (AID 1707);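 note: plate controls were ThO with dsDNA and no compound for no effect and ThO without dsDNA for full effect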
Method in brief: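 Assay buffer: Tris-HCl pH7.5 with 50mM NaCl, 2 mM MgCl2, 0.01% Tween-20. Dye 250 nM, duplex 50 nM final. Readout: decrease in ThO endpoint fluorescence, 480 nm excitation, 540 nm emission.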

[3] = biological target: Endonuclease 4 (Escherichia coli (strain K12)) (UniProt P0A6C1); test: Counterscreen for APE1 Inhibitors: qHTS Validation Assay for Inhibitors of Endonuclease IV (AID 1708); note: potency is the fitted concentration of half-maximal effect; for activity change, negative = inhibition: % is set by controls: 0 for no effect and ±100 for the full control effect
Method in brief: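 qHTS concentration-response format; LOPAC1280 tested under APE1-screen conditions. 2 nM enzyme, 15 min compound preincubation at RT, then 50 nM TAMRA/BHQ-2 abasic substrate; kinetic fluorescence read, three reads at 60 s intervals.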

[4] = biological target: Alpha-galactosidase A (Homo sapiens) (UniProt P06280); test: Counterscreen for Glucocerebrosidase Inhibitors: qHTS Assay for Human alpha-Galactosidase at pH 4.5 (AID 992); note: 0% is about no effect
Alpha-galactosidase A (Homo sapiens), sequence (P06280 whole entry, looked up): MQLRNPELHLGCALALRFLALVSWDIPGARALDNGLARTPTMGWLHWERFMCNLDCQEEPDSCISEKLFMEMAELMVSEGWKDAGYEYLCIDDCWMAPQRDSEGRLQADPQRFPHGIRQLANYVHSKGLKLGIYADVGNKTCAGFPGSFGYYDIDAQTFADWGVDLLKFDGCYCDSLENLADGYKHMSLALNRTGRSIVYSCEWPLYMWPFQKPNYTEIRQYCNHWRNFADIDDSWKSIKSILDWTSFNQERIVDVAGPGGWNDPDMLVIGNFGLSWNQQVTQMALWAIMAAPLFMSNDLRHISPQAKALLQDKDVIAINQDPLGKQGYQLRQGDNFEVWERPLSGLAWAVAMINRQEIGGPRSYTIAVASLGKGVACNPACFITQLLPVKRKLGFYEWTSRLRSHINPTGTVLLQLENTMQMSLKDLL
Method in brief: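 Concentration-response curves (0.7 nM to 77 uM final) were modeled with the Hill equation to give AC50. Reactions: 2 nM enzyme, 80 uM fluorogenic alpha-galactoside, pH 4.5 citric acid buffer, 20 min, room temperature.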

[5] = biological target: alpha-glucosidase (Oryza sativa, rice) (UniProt Q653V4); test: Counterscreen for Glucocerebrosidase Inhibitors: qHTS Assay for Rice alpha-Glucosidase at pH 5.0 (AID 997);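 note: 0% = full activity with enzyme and -100% = basal without enzyme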
Method in brief: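 Rice alpha-glucosidase (4 nM final) with 400 uM 4-methylumbelliferyl-alpha-D-glucopyranoside in citrate buffer pH 5.0, 20 min at room temperature, stopped at pH 10; fluorescence 365/440 nm, compounds 0.7 nM–77 uM, AC50 from Hill fits.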

[6] = qHTS Assay for Lipid Storage Modulators (AID 1519; calls by dose curve; for activity change, negative = inhibition: % is set by controls: 0 for no effect and ±100 for the full control effect); details: Drosophila S3 cells, BODIPY lipid droplet/cell ratio, laser cytometry, cells loaded with oleic acid; for activity change, negative = inhibition: at 57.5 µM (top of the series)
Method in brief: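 Cells seeded at 5,000 per well were treated with compounds over a concentration series and loaded with oleic acid (400 uM, as added). Lipid droplet fluorescence (488 nm excitation, 500-530 nm channel) was read by laser-scanning cytometry and normalized to 20 uM Triacsin C.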

[7] = qHTS for differential inhibitors of proliferation of Plasmodium falciparum line 7G8 (AID 1815);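 note: parasite growth measured after three days of incubation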; note: potency is the fitted concentration of half-maximal effect;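 for activity change, negative = inhibition: plate controls were vehicle wells for no effect and reference inhibitor wells for full effect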
[8] = qHTS for differential inhibitors of proliferation of Plasmodium falciparum line GB4 (AID 1816); details: Potency: Plasmodium falciparum GB4 proliferation inhibition;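 note: parasite growth measured after 72 h incubation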; note: potency is the fitted concentration of half-maximal effect;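 for activity change, negative = inhibition: 0% = vehicle DMSO and -100% = reference inhibitor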
[9] = qHTS for differential inhibitors of proliferation of Plasmodium falciparum line 3D7 (AID 1876); note: potency is the fitted concentration of half-maximal effect
[10] = qHTS for differential inhibitors of proliferation of Plasmodium falciparum line D10 (AID 1877);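 note: parasites grown with compound for 72 h before DNA staining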; note: potency is the fitted concentration of half-maximal effect;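 for activity change, negative = inhibition: plate controls were vehicle wells for no effect and reference inhibitor wells for full effect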
[11] = Cell Viability - LYMP2-014 (AID 983);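 note: plate controls were DMSO only for no effect and 92 µM tetraoctylammonium bromide for full effect; nearly all actives have a fitted effect of over 50% in size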
Method in brief: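 Luminescent ATP signal (CellTiter-Glo, 30 min at room temperature) serves as the viability read-out after 24 hr compound exposure at 37 C. Cells were seeded at 2500 per well and settled 5 hr beforehand.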

[12] = Cell Viability - LYMP2-016 (AID 984);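 note: cells exposed to compound for 24 hours at 37 °C; nearly all actives have a fitted effect of over 55% in size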; note: potency is the fitted concentration of half-maximal effect
Method in brief: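 Cells were seeded at 2500 per well and rested 5 hr before a 24 hr compound exposure at 37 C. Viability was then gauged as cellular ATP by luciferase luminescence, with AC50 values fitted to the Hill equation.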

[13] = Cell Viability - LYMP2-020 (AID 986); note: nearly all actives have a fitted effect of over 55% in size; note: potency is the fitted concentration of half-maximal effect
Method in brief: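 Luminescent ATP signal (CellTiter-Glo, 30 min at room temperature) is the read-out after 24 h compound treatment of lymphoblastoid cells at 37 C. AC50 values come from Hill-equation fits across concentrations.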

[14] = Cell Viability - LYMP2-022 (AID 987); note: nearly all actives have a fitted effect of over 55% in size; note: potency is the fitted concentration of half-maximal effect
Method in brief: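 qHTS: human lymphoblastoid cells 2500/well; 5 hr 37 C; cpd added; 24 hr 37 C; CellTiter-Glo, 30 min RT; luminescence. AC50 via Hill fit; tetraoctylammonium bromide positive ctrl.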

[15] = Cell Viability - LYMP2-024 (AID 988);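 note: plate controls were DMSO only for no effect and 92 µM tetraoctylammonium bromide for full effect; nearly all actives have a fitted effect of over 60% in size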
Method in brief: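 Steps: seed 2500 cells/well, 5 hr 37 C; add compound, 24 hr 37 C; add CellTiter-Glo, 30 min room temperature; read luminescence. AC50 derived by Hill modelling of concentration-dependent ATP loss.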

[16] = Cell Viability - LYMP2-026 (AID 989); note: nearly all actives have a fitted effect of over 50% in size; note: potency is the fitted concentration of half-maximal effect
Method in brief: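 Luminescent ATP signal (CellTiter-Glo, 30 min room temperature) measures viable lymphoblastoid cells after 24 hr compound treatment at 37 C. Decreased ATP reflects acute toxicity; AC50 values come from Hill-equation modeling.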

[17] = Cell Viability - LYMP1-002 - Assay at 24 hr (AID 993); note: potency is the fitted concentration of half-maximal effect
Method in brief: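 Cells plated 2500/well, 5 hr 37 C; compounds added, 24 hr 37 C; CellTiter-Glo added, 30 min RT; luminescence read. Tetraoctylammonium bromide positive control. Hill-equation AC50.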

[18] = Cell Viability - LYMP1-002 - Assay at 40 hr (AID 994); note: nearly all actives have a fitted effect of over 60% in size; note: potency is the fitted concentration of half-maximal effect
Method in brief: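 Luminescent ATP signal served as the viability readout, with decreases taken as toxicity. Cells were treated with compounds across a concentration range for 40 hours at 37 C, and AC50 values came from standard Hill modeling.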

[19] = Cell Viability - LYMP2-018 (AID 985); note: nearly all actives have a fitted effect of over 50% in size; note: potency is the fitted concentration of half-maximal effect
Method in brief: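 Luminescent ATP signal (CellTiter-Glo, read after 30 min at room temperature) reports viable cells after 24 hr compound treatment at 37 C. Concentration-response data were fitted to the standard Hill equation for AC50.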

[20] = measured here: cell count channel max response
[21] = measured here: lipid channel max response

CNC(=O)Oc1ccc2c(c1)[C@]1(C)CCN(C)[C@@H]1N2C
inactive: Potency [1] | Potency [2] | Potency [3]

CCCn1cnc2c1c(=O)n(CCCCC(C)=O)c(=O)n2C
inactive: outcome [4] | outcome [5] | activity change, negative = inhibition [6] 0.49% | Potency [1] | Potency [2] | Potency [3]
50.9%: max response [6, 21]
51.1%: max response [6, 20]

CCN(CC)CCCC(C)Nc1c2ccc(Cl)cc2nc2ccc(OC)cc12 (stereo not drawn)
14.1% and -23.7%: max response [6, 21]
2.35% and -26.6%: max response [6, 20]
active: Potency [1] 15.8 µM | Potency [3] 12.6 µM | Potency [7] 0.178 µM | Potency [8] 0.0891 µM | Potency [9] 0.1 µM | Potency [10] 0.0891 µM
inactive: activity change, negative = inhibition [6] 9.16% and 1.41%

CC1=C(/C=C/C(C)=C/C=C/C(C)=C/C(=O)O)C(C)(C)CCC1
-7.9%: max response [6, 21]
active: Potency [7] 14.1 µM
-9.37%: max response [6, 20]
inactive: activity change, negative = inhibition [6] 0.149% | Potency [1] | Potency [2] | Potency [3] | Potency [9] | Potency [10]

CSc1ccc2c(c1)N(CCC1CCCCN1C)c1ccccc1S2 (stereo not drawn)
inactive: activity change, negative = inhibition [6] -0.301% | Potency [1] | Potency [2]
-4.98%: max response [6, 21]
-6.02%: max response [6, 20]
active: Potency [7] 4.47 µM | Potency [8] 3.98 µM | Potency [9] 8.91 µM | Potency [10] 12.6 µM

CN(C)CCOC(C)(c1ccccc1)c1ccccn1 (stereo not drawn)
active: Potency [8] 6.31 µM
-15.9%: max response [6, 20]
inactive: activity change, negative = inhibition [6] 3.29% | Potency [1] | Potency [2] | Potency [3]
-9.47%: max response [6, 21]

C[C@]12C[C@H](O)[C@H]3[C@@H](CCC4=CC(=O)CC[C@@]43C)[C@@H]1CC[C@@H]2C(=O)CO
inactive: outcome [11] | Potency [12] | Potency [13] | Potency [14] | outcome [15] | Potency [16] | outcome [4] | Potency [17] | Potency [18] | outcome [5]

O=C1c2c(O)cccc2Cc2cccc(O)c21
20.2%: max response [6, 21]
inactive: outcome [11] | Potency [12] | Potency [19] | Potency [13] | Potency [14] | outcome [15] | Potency [16] | Potency [17] | Potency [18] | activity change, negative = inhibition [6] 2.53%
14.4%: max response [6, 20]

NC(=O)N/N=C/c1ccc([N+](=O)[O-])o1
-28%: max response [6, 21]
inactive: Potency [13] | Potency [16] | Potency [17] | activity change, negative = inhibition [6] -28.3%
-6.33%: max response [6, 20]

Cc1c(O)cccc1C(=O)N[C@@H](CSc1ccccc1)[C@H](O)CN1C[C@H]2CCCC[C@H]2C[C@H]1C(=O)NC(C)(C)C
active: Potency [12] 50.1 µM | Potency [19] 50.1 µM | Potency [13] 50.1 µM | Potency [14] 39.8 µM | Potency [16] 50.1 µM | Potency [17] 39.8 µM | Potency [18] 31.6 µM

Cc1cc2nc3c(=O)[nH]c(=O)nc-3n(C[C@H](O)[C@H](O)[C@H](O)CO)c2cc1C
inactive: outcome [11] | Potency [12] | Potency [19] | Potency [13] | Potency [14] | outcome [15] | Potency [16] | Potency [17] | Potency [18]

O=C1O[C@H]([C@@H](O)CO)C(O)=C1O
inactive: outcome [11] | Potency [12] | Potency [19] | Potency [13] | Potency [14] | outcome [15] | Potency [16] | Potency [17] | Potency [18]

Cc1cc(N)c2ccccc2[n+]1CCCCCCCCCC[n+]1c(C)cc(N)c2ccccc21
inactive: outcome [4] | outcome [5] | activity change, negative = inhibition [6] -10.5%
active: Potency [8] 0.251 µM | Potency [9] 0.0501 µM | Potency [10] 0.112 µM
-7.09%: max response [6, 20]
-16.4%: max response [6, 21]

NCCNCCNCCN
inactive: outcome [11] | Potency [12] | Potency [19] | Potency [13] | Potency [14] | outcome [15] | Potency [16] | Potency [17] | Potency [18]

CCCCCCCCCCCCOS(=O)(=O)O
inactive: outcome [11] | Potency [12] | Potency [19] | Potency [13] | Potency [14] | outcome [15] | Potency [16] | Potency [17] | Potency [18]

CSc1ccc2c(c1)C(N1CCN(C)CC1)Cc1ccccc1S2 (stereo not drawn)
9.1% and -20.8%: max response [6, 20]
active: Potency [7] 6.31 µM | Potency [8] 11.2 µM | Potency [9] 8.91 µM | Potency [10] 12.6 µM
inactive: activity change, negative = inhibition [6] 1.28% and 0.609% | Potency [1] | Potency [2]
12.4% and -19.6%: max response [6, 21]

C[C@]12CC[C@@H]3c4ccc(O)cc4CC[C@H]3[C@@H]1CCC2=O
active: Potency [7] 3.98 µM
inactive: outcome [4] | outcome [5] | Potency [1] | Potency [2]

CC[C@H]1CN2CCc3cc(OC)c(OC)cc3[C@@H]2C[C@@H]1C[C@H]1NCCc2cc(OC)c(OC)cc21
inactive: Potency [2] | Potency [3]

CC(C)C(=O)c1c(C(C)C)nn2ccccc12
inactive: outcome [4] | outcome [5] | Potency [1] | Potency [2] | Potency [3] | Potency [8] | Potency [10]

Oc1cccc(O)c1
16.6%: max response [6, 21]
10.3%: max response [6, 20]
inactive: outcome [11] | Potency [12] | Potency [19] | Potency [13] | Potency [14] | outcome [15] | Potency [16] | Potency [17] | Potency [18] | activity change, negative = inhibition [6] 4.72%

NC(N)=NCCC[C@H](N)C(=O)O
-7.59%: max response [6, 20]
inactive: outcome [4] | outcome [5] | activity change, negative = inhibition [6] -0.95% | Potency [2] | Potency [3] | Potency [7] | Potency [8] | Potency [9] | Potency [10]
-6.54%: max response [6, 21]

NCCNCCNCCNCCN
inactive: outcome [11] | Potency [12] | Potency [19] | Potency [13] | Potency [14] | outcome [15] | Potency [16] | Potency [17] | Potency [18]

[Cl][In]([Cl])[Cl]
inactive: outcome [11] | Potency [12] | Potency [19] | Potency [13] | Potency [14] | outcome [15] | Potency [16] | Potency [17] | Potency [18]
